molecular target: Torsin-1A-interacting protein 2 (Homo sapiens) (UniProt Q8NFQ8); test: LULL1 binders on small-molecule microarray, primary screen, cell lysate, human LULL1 lysate, 635/667 nm fluorescence (AID 1092); conditions: hLULL1 lysate binding, 635 nm fluorescence, higher = more signal;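 note: probe is lysate of COS7 cells overexpressing human LULL1; score merges per-feature 667 nm fluorescence with signal-to-noise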
Sequence (Q8NFQ8 whole entry, looked up): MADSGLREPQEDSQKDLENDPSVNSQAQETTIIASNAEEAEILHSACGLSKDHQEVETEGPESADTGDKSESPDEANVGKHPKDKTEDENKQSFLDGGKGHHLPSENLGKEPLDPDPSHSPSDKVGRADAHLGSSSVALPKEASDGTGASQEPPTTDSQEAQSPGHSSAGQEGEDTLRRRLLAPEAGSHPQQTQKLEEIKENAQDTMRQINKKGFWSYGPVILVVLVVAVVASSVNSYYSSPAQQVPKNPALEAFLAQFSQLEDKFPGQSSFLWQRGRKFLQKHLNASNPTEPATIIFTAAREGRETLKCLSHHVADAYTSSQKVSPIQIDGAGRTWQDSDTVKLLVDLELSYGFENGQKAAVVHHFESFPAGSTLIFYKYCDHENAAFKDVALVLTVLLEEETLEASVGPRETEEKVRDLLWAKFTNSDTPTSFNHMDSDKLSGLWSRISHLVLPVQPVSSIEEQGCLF

Row | Structure (SMILES) | composite z-score
1 | CCOC(=O)C[C@H]1[C@H](OC(=O)Cc2ccc3c(c2)OCO3)[C@@H](NC(=O)c2ccc3ccccc3c2)c2cc(OCCCO)ccc2N1C(=O)Cc1ccc(OC)cc1 | 1.73
2 | O=C(NCc1ccccc1)c1ccc(Br)cc1[N+](=O)[O-] | 0.715
3 | CC(C)(C)OC(=O)CC[C@]1(C(=O)N2CCCCC2)N=C(c2ccc(OCCCO)cc2)O[C@H]1c1ccccc1 | 3.48
4 | C=CCNC(=O)[C@@H]1[C@H]2C(=O)O[C@H](c3ccccc3)[C@H](c3ccccc3)N2[C@H](c2ccc(OCCO)cc2)[C@@]12C(=O)N(C(=O)OCCOC)c1ccc(C#CC3(O)CCCCCC3)cc12 | 1.6
5 | CCCC=C(CCC)[C@@H](NS(=O)(=O)c1ccc(C(F)(F)F)cc1)c1ccc(-c2ccccc2)cc1 | 3
6 | NC(=O)NCC#Cc1ccc2c(c1)[C@]1(C(=O)N2)[C@H](C(=O)N2CCCCCCC2)[C@H]2C(=O)O[C@H](c3ccccc3)[C@H](c3ccccc3)N2[C@@H]1c1ccccc1OCCO | 4.33
7 | C=C[C@H](OC)[C@@H](OC(=O)Nc1ccc(SC)cc1)c1ccc(O)c(F)c1 | 2.96
8 | CO[C@H]1COC(=O)CC=C[C@H](C)COC(=O)[C@@H](OCc2ccccc2)C=C[C@@H]1C | 0.059
9 | CC(C)C[C@@H]1NC(=O)[C@H]2C[C@@H](C(=O)NCCCCCC[N+](C)(C)C)[C@@H](c3ccc(O)cc3)N2C1=O | 1.82
10 | CO[C@H]1COC(=O)[C@@H](C)NC(=O)CC=C[C@@H](C)[C@H](OC)COC(=O)CC=C[C@@H]1C | -0.619
11 | C=CC[C@@]12N=C(c3ccc(OCCCO)cc3)O[C@@H]1c1ccccc1CN(Cc1ccccc1)C2=O | 2.86
12 | COc1ccc([Si](C)(C)[C@@H]2[C@@H](CC(=O)N(CCO)Cc3ccccc3)O[C@]3(C(=O)N(Cc4cccc(N5CCC5=O)c4)c4ccccc43)[C@H]2C)cc1 | 1.57
13 | CN(C)CCCC[C@@H]1NC(=O)[C@@H]2C[C@H](C(=O)O)[C@H](c3ccc(O)cc3)N2C1=O | 0.728
14 | CCOC(=O)C1=CCC(c2cccc3ccccc23)N(S(=O)(=O)c2ccc(C)cc2)C1 (centres undefined) | 1.64
15 | CO[C@@H]1COC(=O)CC=C[C@@H](C)[C@H](OC)COC(=O)CC=C[C@H]1C | -0.266
16 | C=C(COC)/C(=C/C[C@H](OC(C)=O)c1ccc(OCCO)cc1)c1cnc2ccccc2c1 | 1.05
17 | CO[C@H]1O[C@H](CO)[C@@H](OC(=O)Nc2ccc(Oc3ccccc3)cc2)[C@H](OC(=O)Nc2ccccc2-c2ccccc2)[C@H]1OC(=O)Nc1ccccc1-c1ccccc1 | 3.28
18 | CCC1=C2CN(Cc3ccccc3Br)[C@@H]([C@@H](O)Cc3ccccc3)C2C=CCC1 (some centres undefined) | 2.11
19 | [N-]=[N+]=NCc1ccccc1C[C@@]1(C(=O)N2CCOCC2)N=C(c2ccc(OCCCO)cc2)O[C@@H]1c1ccccc1N=[N+]=[N-] | 3.16
20 | C=CC(=O)O[C@@H](Cc1ccccc1)[C@H]1C2C=CCCC=C2CN1Cc1cccc(Cl)c1 (some centres undefined) | -0.469
21 | NC(=O)[C@H]1[C@@H]2C(=O)O[C@@H](c3ccccc3)[C@@H](c3ccccc3)N2[C@@H](c2ccc(O)cc2)[C@]12C(=O)Nc1ccc(C#CCCO)cc12 | 0.497
22 | NC(=O)NCC#Cc1ccc2c(c1)[C@]1(C(=O)N2)[C@H](C(N)=O)[C@H]2C(=O)O[C@H](c3ccccc3)[C@H](c3ccccc3)N2[C@@H]1c1ccccc1OCCO | 1.04
23 | C=CC[C@]1(C(N)=O)N=C(c2ccc(OCCCO)cc2)O[C@H]1c1ccccc1CN=[N+]=[N-] | 3.05
24 | C[N+](C)(C)CCCCNC(=O)[C@@H]1C[C@@H]2C(=O)N3CCC[C@H]3C(=O)N2[C@@H]1c1cccc(OCCO)c1 | 0.381
25 | O=C1O[C@H](c2ccccc2)[C@H](c2ccccc2)N2[C@H]1[C@@H](C(=O)Nc1nc3ccccc3s1)[C@]1(C(=O)Nc3ccc(C#CC4(O)CCCCCC4)cc31)[C@H]2c1ccc(O)cc1 | 3.08
26 | COc1ccc(C(O)C2C=CC3C(=O)N(C)C(=O)C3N2N2CCCCC2)cc1OCc1ccccc1 (centres undefined) | 2.73
27 | CC1=C([C@H](O)CCc2ccccc2)[C@H](CO)[C@@H]2C(=O)N(Cc3ccccc3)C(=O)[C@@H]2C1 | -0.2
28 | C=C[C@H](OC)[C@@H](OC(=O)Nc1ccc(SC)cc1)c1ccc(OC)c(O)c1 | -0.023
29 | CC(C)(C)OC(=O)CC[C@@]1(C(=O)NCc2ccccc2)N=C(c2ccc(OCCCO)cc2)O[C@@H]1c1ccccc1 | 3.54

From PubChem BioAssay
